KCNQ2 block = KCNQ2 (rat) channel inhibition; O88943; CHO-K1 KCNQ2, FluxOR thallium flux, 20 min; active compounds read low; B-score at 10 µM; 1.1% of 310,000 active; AID 2156;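 active means fluorescence ratio B-score at most minus 3 library SDs, with starting brightness B-score within 2 library SDs, cut at about -5.5 in these data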
Target sequence (O88943 whole entry, looked up): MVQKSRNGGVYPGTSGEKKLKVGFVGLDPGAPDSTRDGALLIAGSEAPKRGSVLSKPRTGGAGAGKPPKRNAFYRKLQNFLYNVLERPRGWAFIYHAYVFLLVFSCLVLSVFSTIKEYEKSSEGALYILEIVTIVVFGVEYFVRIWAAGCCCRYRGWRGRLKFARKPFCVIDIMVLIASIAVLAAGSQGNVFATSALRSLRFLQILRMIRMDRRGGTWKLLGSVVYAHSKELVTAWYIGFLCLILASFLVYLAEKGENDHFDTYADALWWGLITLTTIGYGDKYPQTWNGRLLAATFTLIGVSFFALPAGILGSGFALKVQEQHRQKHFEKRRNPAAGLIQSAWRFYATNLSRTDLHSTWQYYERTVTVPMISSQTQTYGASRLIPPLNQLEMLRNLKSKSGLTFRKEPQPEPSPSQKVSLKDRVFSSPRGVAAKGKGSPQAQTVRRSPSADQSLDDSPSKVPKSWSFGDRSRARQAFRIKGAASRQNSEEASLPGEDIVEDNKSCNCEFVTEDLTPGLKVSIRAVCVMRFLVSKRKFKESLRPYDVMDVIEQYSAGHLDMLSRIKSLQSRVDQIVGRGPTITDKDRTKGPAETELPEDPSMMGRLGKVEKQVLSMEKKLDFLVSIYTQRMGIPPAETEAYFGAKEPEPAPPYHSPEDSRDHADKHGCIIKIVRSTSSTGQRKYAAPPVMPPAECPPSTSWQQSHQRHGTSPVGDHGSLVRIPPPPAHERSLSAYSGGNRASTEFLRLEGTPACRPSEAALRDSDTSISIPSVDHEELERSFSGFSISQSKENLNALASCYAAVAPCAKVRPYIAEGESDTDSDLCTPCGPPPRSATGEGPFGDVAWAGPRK
KCNQ2 enhance = KCNQ2 (rat) channel potentiation; CHO-K1 KCNQ2, FluxOR thallium flux fluorescence; active compounds read high; B-score at 10 µM; 0.54% of 310,000 active;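 active means fluorescence ratio B-score at least 3 SD of library B-scores, with initial fluorescence B-score within 3 of them, cut at about 5.3 in these data; same plate scores as AID 2156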;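 further: B-score of peak minus minimum over baseline fluorescence ratio after K+ and Tl+ stimulus; positive B-score means potentiation of KCNQ2 with more thallium influx and brighter signal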
Kir21 conf inh = confirmation of mouse Kir2.1 potassium channel inhibitors | 41% of 2,300 active | shares compounds with KCNQ2 enhance | Kir2.1-expressing cells, FluxOR thallium flux fluorescence; active compounds read low | Tl flux remaining, % of negative control (active compounds read low), % at 10 µM | AID 2032;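 active means Primary-screen hit whose thallium flux fell at least 3 control SD below untreated wells in both duplicates, with normal baseline fluorescence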
HEK293 ctr = counter-screen for Kir2.1 inhibitors: effect in parental HEK293 cells | shares compounds with KCNQ2 enhance | FluxOR thallium flux fluorescence; 0% = unstimulated blank wells | FluxOR signal as % of negative control (100 = no effect), % at 10 µM | 19% of 2,300 active;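 active means dye signal at least 3 control SD above or below untreated wells in both duplicates, raw fluorescence within 3, either direction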;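 further: percent is based on the flux ratio of peak minus minimum fluorescence over baseline F0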
CHO-K1 Tl ctr = parental CHO-K1 activity in KCNQ2 potentiator counter-screen; activity increase over 3SD of controls, % at 10 µM; shares compounds with KCNQ2 enhance; 43% of 1,200 active; AID 2282; parental CHO-K1 cells, FluxOR thallium flux fluorescence; zero = vehicle mean+3SD, 100% = vehicle-minus-blank window;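 active means signal rise of at least 3 SD above the untreated control mean, in both duplicate wells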;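 further: counter screen of KCNQ2 potentiator hits so any rise reflects channel-independent effects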
KCNQ1 sel pot = tests whether KCNQ2 potentiators also act on human KCNQ1; shares compounds with KCNQ2 enhance; CHO KCNQ1 stable, FluxOR thallium flux fluorescence; beyond 3SD, as % of vehicle-control signal; activation over 3SD threshold, % at 10 µM; 28% of 1,200 active;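 active means fluorescence ratio rise of at least 3 SD of vehicle wells above their mean, in both replicate wells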
KCNQ2 pot confirm = rat KCNQ2 channel potentiator confirmation; shares compounds with KCNQ2 enhance; CHO-KCNQ2 cells, FluxOR thallium flux fluorescence; potentiation, less the hit threshold, % at 10 µM; 68% of 1,200 active; AID 2287;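 active means fluorescence ratio rising 3 SD or more over the vehicle control mean in both replicates, plus primary screen hit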;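 further: peak minus minimum thallium fluorescence divided by baseline after K/Tl stimulus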
Kir2-1 sel = selectivity of KCNQ2 potentiators: effect on mouse Kir2.1; shares compounds with KCNQ2 enhance; HEK293 Kir2.1, FluxOR thallium flux fluorescence; activity over 3SD threshold, % at 10 µM; 2% of 1,200 active;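 active means fluorescence ratio rise of at least 3 SD above the vehicle-control mean, seen in both replicates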
KCNQ2 W236L pot = rat KCNQ2 W236L mutant potentiation by KCNQ2 potentiators | shares compounds with KCNQ2 enhance | CHO KCNQ2-W236L, automated patch clamp current | current increase over 3SD of negative controls (%), active compounds read high, % at 25 µM | 10% of 940 active;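 active means current increase at least 3 SD of the untreated controls above them in both duplicate recordings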
Hits are given with their value; n = inactive; x = no result given. Shown are actives, neighbours in structure and some others; about 1.6% of the full set was active somewhere.

SMILES	KCNQ2 block	KCNQ2 enhance	Kir21 conf inh	HEK293 ctr	others
CCOc1cc(Br)c(CC(=O)NC2CCCCCC2)cc1OCC	n	14	n	n	CHO-K1 Tl ctr=1.1;KCNQ1 sel pot=14;KCNQ2 pot confirm=15;Kir2-1 sel=n;KCNQ2 W236L pot=n
CCC(NC(=S)NCc1ccc(F)cc1)c1ccccc1 (stereo unspecified)	n	n	58%	62%
O=C(CC1CCC1)Nc1cccc2c([N+](=O)[O-])cccc12	n	9.6	n	n	CHO-K1 Tl ctr=n;KCNQ1 sel pot=56;KCNQ2 pot confirm=35;Kir2-1 sel=n;KCNQ2 W236L pot=n
COc1cccc(NC(=O)CCC2CCN(C(=O)C3CC=CCC3)CC2)c1 (stereo unspecified)	n	x	x	x
CC1=C(C)CC(C(=O)NCc2c(F)cccc2Cl)C(C(=O)O)C1 (stereo unspecified)	n	n	x	x
CC(C)(C)c1nn(-c2ccccc2)c2[nH]c(=O)c(C=O)cc12	n	6.8	n	n	CHO-K1 Tl ctr=4.4;KCNQ1 sel pot=12;KCNQ2 pot confirm=n;Kir2-1 sel=n
COc1cc(OC)c(/C=N/n2c(C)nnc2C)c(OC)c1	n	n	x	x
CCn1cc(/C=C(\NC(=O)c2ccc(OC)c(OC)c2)C(=O)NCCCN2CCOCC2)c2ccccc21	n	n	x	x
Cc1cc(CN2CCC(n3nccc3NC(=O)c3ccccc3C)CC2)n[nH]1	n	n	x	x
Oc1ccc(/C=N/n2c(C3CCCCC3)n[nH]c2=S)c(O)c1	n	x	x	x
O=c1c2ccccc2nc(-c2ccccc2)n1O	n	n	x	x
Cc1ccc(Nc2cc(C)nc(NCc3ccccc3)n2)cc1	n	x	x	x
Cc1ccccc1OCCNc1cc(N2CCNCC2)ccc1[N+](=O)[O-]	n	x	36%	n
CCN(CC)CCCNc1ccc(-c2nnc(-c3ccc(OCC(C)C)cc3)o2)cn1	-7.3	n	65%	n
Cc1ccc(CS(=O)(=O)c2ncc(Cl)c(C(=O)Nc3nnc(C(C)C)s3)n2)cc1	n	15.8	n	181.5%	CHO-K1 Tl ctr=n;KCNQ1 sel pot=n;KCNQ2 pot confirm=102.1;Kir2-1 sel=n;KCNQ2 W236L pot=77.3%
COc1ccc(/C=C2\N=C(c3ccc(C)cc3)OC2=O)cc1	n	x	x	x
Cc1cc(C(=O)NNC(=O)c2ccc(C(F)(F)F)cc2)no1	n	n	x	x
Cc1ccc(/C=C/C(=O)N2CCN(S(=O)(=O)/C=C/c3ccccc3)CC2)o1	n	x	x	x
OC(CNCc1ccc(F)cc1)(c1ccc(F)cc1)c1ccc(F)cc1	n	x	x	x
COc1ccccc1NC(=O)C1CCCN(S(=O)(=O)c2ccc(-n3cnnn3)cc2)C1 (stereo unspecified)	n	x	x	x
O=C(Nc1ccc2c(c1)C(=O)NC2=O)c1cccc(C(F)(F)F)c1	n	x	x	x
Cc1ccc(NC(=S)NC(=O)c2ccc(Br)o2)c(C)c1	n	n	x	x
Cc1cc(Cl)cc(Br)c1OCCCNCC(C)O (stereo unspecified)	n	n	27.0%	n
Cc1nc(N2CCN(C)CC2)c2c(C)c(C(=O)Nc3ccc(C)c(F)c3)sc2n1	n	x	64%	n
N#Cc1c(NCCCO)nc(-c2ccco2)c2c1CCCC2	n	n	x	x
SMILES	KCNQ2 block	KCNQ2 enhance	Kir21 conf inh	HEK293 ctr	others
Cc1ccc(C)c(Nc2cc(C)nc3ccccc23)c1	n	x	x	x
CCC(=O)N(CCC(c1ccco1)C(C)C)Cc1ccccc1 (stereo unspecified)	n	x	50%	68%
O=C(CN1CCN(Cc2ccc(F)cc2Cl)CC1)NCc1ccccc1	n	n	x	x
COc1ccc(S(=O)(=O)NCC2CCC(C(=O)NCCCN3CCCC3=O)CC2)cc1 (stereo unspecified)	n	n	x	x
CCOc1cc(N2CCOCC2)c(OCC)cc1NC(=O)CN1C(=O)NC(Cc2ccccc2)C1=O (stereo unspecified)	n	x	x	x
CCC(=O)OCc1c(C(F)(F)F)nn(C)c1Sc1ccc(F)cc1	n	x	48%	n
O=S(=O)(c1cccc2nonc12)N1CCCCCC1	n	n	x	x
CCC(C)NC(=O)CCn1ccc2cc(S(=O)(=O)N3CCCC3)ccc21 (stereo unspecified)	n	x	x	x
